From PubChem BioAssay AID764 (NMMLSC, 2007)
The campaign covered roughly 190,000 compounds. About 220 (0.12%) were called active. Roughly 2% stayed inconclusive and do not appear here. The sample holds actives, similar compounds and a random draw of the others, so the mix is not that of the screen.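 How the source made its calls: active means GTP binding at least 20 percentage points away from the 100% baseline, in either direction, so actives lie on both sides; inconclusive means Compound likely fluorescent itself, or too few beads counted; inactive means the rest.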

Target: Ras-related C3 botulinum toxin substrate 1 (Homo sapiens) (UniProt P63000)
Assay: activated Rac1 mutant nucleotide binding changes – biochemical, bead-based flow cytometry, multiplex, fluorescent GTP, primary screen (AID 764)
Settings: GST-Rac1 activated beads, at 10 µM, actives lie on both sides, 100% means binding = to untreated wells

Row | Structure (SMILES) | percent activity (GTP binding)
1 | CCOc1cc(NC(=S)NCCCN(C)C)c(OCC)cc1NC(=O)C1CC1 | 95% (inactive)
2 | O=C(c1ccncc1)N1CCN(c2ccc3ccccc3n2)CC1 | 98% (inactive)
3 | Cn1c(CCC(=O)OCC(=O)NCc2ccccc2Cl)nc(=O)c2ccccc21 | 95% (inactive)
4 | CCOC(=O)C1CCN(S(=O)(=O)c2cc(F)ccc2OC)CC1 | 96% (inactive)
5 | CN(C)CCOc1cccc(Br)c1 | 95% (inactive)
6 | CC(=O)c1c(-c2ccccc2)c2ccccc2[nH]c1=O | 96% (inactive)
7 | CC(C)N(C(=O)CSc1nc(COc2ccccc2)nc2ccccc12)C(C)C | 93% (inactive)
8 | O=C(c1ccc(F)cc1)n1cc(C(=S)N2CCOCC2)c2ccccc21 | 98% (inactive)
9 | Cc1cccc(N(C(=O)Cc2cccs2)C(C(=O)NCc2ccco2)c2ccncc2)c1 (stereo not given) | 101% (inactive)
10 | C=CCn1c(CNC(=O)c2ccco2)nnc1SCC(=O)c1ccc(OC)cc1 | 97% (inactive)
11 | CSc1ncccc1C(=O)NC1CCCCCC1 | 96% (inactive)
12 | COc1ccc(C(=O)/C=C/c2ccc(OC3CSC3)cc2)cc1 | 95% (inactive)
13 | COc1ccc(S(=O)(=O)N2CCN(C(=O)c3cc(C)oc3C)CC2)cc1 | 97% (inactive)
14 | COc1ccc(NS(=O)(=O)c2cc(NC(=O)C3CCCCC3)ccc2N2CCOCC2)cc1 | 96% (inactive)
15 | O=C(Nc1ccc(N2CCOCC2)cc1)c1ccc(-c2ccccc2[N+](=O)[O-])o1 | 93% (inactive)
16 | CC(CC(=O)C1C(C)C=CCC1(C)C)NNC(N)=O (stereo not given) | 95% (inactive)
17 | COC(=O)C1=C(C)NC(=O)CC1c1ccccc1OC (stereo not given) | 99% (inactive)
18 | O=C1N/C(=C/c2cccs2)C(=O)N1Cc1ccc(F)cc1 | 97% (inactive)
19 | C/C(N)=C(/C#N)C(=O)COC(=O)C1CCN(C(=O)c2ccc(Cl)cc2)CC1 | 97% (inactive)
20 | CC(=O)c1ccc(NC(=S)N(Cc2ccccc2)C(C)C2CC2)cc1 (stereo not given) | 93% (inactive)
21 | O=S(=O)(NCCc1ccc(F)cc1)c1cccc2cccnc12 | 96% (inactive)
22 | Cc1ccc(SC(C)C(=O)NCc2ccc(F)cc2)cc1 (stereo not given) | 94% (inactive)
23 | COc1ccc(/C=C/C(=O)c2ccc(OC)cc2O)cc1 | 96% (inactive)
24 | CCc1cccc(OC2OC(CO)C(O)C(O)C2NC(C)=O)c1 (stereo not given) | 97% (inactive)
25 | Cc1ccnc(NC(=O)CCC(=O)N(CC(=O)NCCc2ccccc2)Cc2cccs2)c1 | 97% (inactive)
26 | Cc1c(Cl)c([N+](=O)[O-])nn1CC(=O)NCC1CCCO1 (stereo not given) | 96% (inactive)
27 | CCN(CCn1cccn1)C(=O)CC1C(=O)NCCN1Cc1cccc(OC)c1OC (stereo not given) | 93% (inactive)

Row | Structure (SMILES) | percent activity (GTP binding)
28 | COc1ccc(OC)c(S(=O)(=O)Nc2cccc(-c3ccc4nncn4n3)c2)c1 | 95% (inactive)
29 | CCOC(=O)C(=Cc1ccccc1OC)C(=O)OCC | 89% (inactive)
30 | Cc1ccc(C)c(-n2cc(CN3CCN(C(=O)c4ncn[nH]4)CC3)c(-c3ccccc3)n2)c1 | 95% (inactive)
31 | COc1ccc(N2CCN(C(=O)CCSCc3ccccc3F)CC2)cc1 | 92% (inactive)
32 | CCOC(=O)C1CCN(C(=O)C2(NC(=O)Nc3cccc(F)c3)CCCCC2)CC1 | 97% (inactive)
33 | Cc1ccc(NC(=S)NC(=O)c2ccc(-c3ccccc3)cc2)c(C)c1 | 92% (inactive)
34 | CCOc1ccc(CCN2C(=O)c3cccnc3C2=O)cc1OCC | 97% (inactive)
35 | Cn1cc(CN2CCCC(CO)C2)c(-c2ccc(Oc3ccccc3)cc2)n1 (stereo not given) | 94% (inactive)
36 | Cc1nnc(CN(C)Cc2cn[nH]c2-c2ccc(-c3ccccc3)cc2)o1 | 97% (inactive)
37 | OCCC1CN(Cc2cccc(OC3CCCC3)c2)CCN1Cc1ccsc1 (stereo not given) | 95% (inactive)
38 | CC1Cc2ccccc2N1S(=O)(=O)c1c(N)n(C)c(=O)n(C)c1=O (stereo not given) | 102% (inactive)
39 | COc1ccc(/C=N/n2c(C)cc(C)cc2=O)cc1 | 97% (inactive)
40 | CCOc1cc(/C=N/NC(=O)c2ccc(CSc3nncn3C)cc2)ccc1OCC(=O)N1CCOCC1 | 93% (inactive)
41 | COc1ccc(C2=NN(C(=O)CCC(=O)O)C(c3cccs3)C2)cc1OC (stereo not given) | 96% (inactive)
42 | COc1cccc(CNC(=O)CCC2CCCN(C(=O)c3ccoc3C)C2)c1 (stereo not given) | 95% (inactive)
43 | COc1cccc(/C=C2\SC(=N)N(c3ccc(F)cc3)C2=O)c1 | 93% (inactive)
44 | CCOC(=O)CNC(=O)/C(=C\c1ccc(F)cc1)NC(=O)c1ccccc1 | 95% (inactive)
45 | O=C(Nc1ccc2c(c1)C(=O)OC2)Nc1cccc2ccccc12 | 96% (inactive)
46 | O=C(CN1CCN(C/C=C/c2ccccc2)CC1)Nc1ccc(F)cc1F | 93% (inactive)
47 | Cc1cc(C(=O)Cn2cnc3cc([N+](=O)[O-])ccc3c2=O)c(C)n1CC1CCCO1 (stereo not given) | 90% (inactive)
48 | O=C(C1CC1)N1N=C2CCCCC2C1(O)C(F)(F)F (stereo not given) | 96% (inactive)
49 | CC(C)N(Cc1nc(-c2ccc3c(c2)OCO3)no1)CC1CCC(=O)N1 (stereo not given) | 98% (inactive)
50 | COc1ccc(C2=NN(c3ccccc3)C(c3cccs3)C2)cc1 (stereo not given) | 94% (inactive)
51 | CCN(CC)CCNC(=O)c1ccc(NC(=O)c2c(F)cccc2Cl)cc1 | 99% (inactive)
52 | Cc1ccc(Nc2c(F)c(F)c(F)c(F)c2C(=O)O)c(C)c1 | 139% [activator] (active)
53 | COc1ccc(C2C(C#N)=C(N)N(c3ncn[nH]3)C3=C2C(=O)CCC3)cc1 (stereo not given) | 96% (inactive)
54 | Cc1ccc(SC(CC(=O)c2ccc(C(C)(C)C)cc2)C(=O)O)cc1 (stereo not given) | 74% (active)

Row | Structure (SMILES) | percent activity (GTP binding)
55 | Cc1cc(C(=O)NNC(=O)c2cccc(S(=O)(=O)N3CCOCC3)c2)c2ccccc2n1 | 93% (inactive)
56 | Cc1cc(N2CCOCC2)nc2ccc(NC(=S)N3CCN(Cc4ccccc4)CC3)cc12 | 96% (inactive)
57 | Cc1ncc([N+](=O)[O-])n1CCOC(=O)c1ccc(Br)cc1 | 91% (inactive)
58 | CCn1c(SCC(=O)Nc2nccs2)nnc1-c1ccco1 | 95% (inactive)
59 | CCOC(=O)C1=C(CC)OC(N)=C(C#N)C1c1ccc(F)cc1F (stereo not given) | 93% (inactive)
60 | COc1ccc(N2C(=O)CC(Nc3ccc(F)cc3)C2=O)c([N+](=O)[O-])c1 (stereo not given) | 93% (inactive)
61 | COC(=O)C(NS(=O)(=O)c1ccc(F)cc1)c1ccccc1 (stereo not given) | 96% (inactive)
62 | Cc1cc(C)nc(Nc2ncn[nH]2)n1 | 96% (inactive)
63 | COC(=O)CN1C(=O)N/C(=C/c2ccc(OC)c(C)c2OC)C1=O | 96% (inactive)
64 | O=Cc1ccc(OCc2cn3ccccc3n2)cc1 | 97% (inactive)
65 | CCOC(=O)CNc1nc(Cl)nc(Nc2ccccc2)n1 | 96% (inactive)
66 | COc1cc(/C=C/C(=O)OCC(=O)NC(=O)NCc2ccccc2)ccc1OCC#N | 90% (inactive)
67 | Brc1cc(/C=N/n2cnnc2)oc1Br | 100% (inactive)
68 | O=C(CSc1ccc(-c2ccco2)nn1)NCc1ccc2c(c1)OCO2 | 96% (inactive)
69 | COc1ccc(/C=C/C(=O)c2cc(Br)ccc(=O)c2O)cc1 | 78% (active)
70 | Cc1ccc(CSCC(N)C(=O)O)cc1 (stereo not given) | 97% (inactive)
71 | COc1ccc(N(CC(=O)Nc2ccc(C)cc2C)S(=O)(=O)c2ccccc2[N+](=O)[O-])c(OC)c1 | 93% (inactive)
72 | COC(=O)NNC1=CC(=O)CC(C)(C)C1 | 97% (inactive)
73 | CCN(CC)P(=O)(Nc1ccc(SC(F)F)cc1)c1ccc(N(C)C)cc1NC(=O)c1ccco1 (stereo not given) | 92% (inactive)
74 | Cc1nc2cc(NCc3cccs3)ccc2n1C | 97% (inactive)
75 | Cc1ccc(C(=O)CS(C)(=O)=O)cc1 | 99% (inactive)
76 | O=C(CP(=O)(c1ccccc1)c1ccccc1)N1CCOCC1 | 92% (inactive)
77 | CCOc1ccc(Br)cc1S(=O)(=O)N1CCC(C(=O)O)CC1 | 94% (inactive)
78 | C=CCN(CC=C)S(=O)(=O)c1ccc(C(=O)Nc2sc3c(c2C(N)=O)CCCCC3)cc1 | 100% (inactive)
79 | Cc1c(Br)c([N+](=O)[O-])nn1CC(=O)N1CCN(Cc2ccccc2)CC1 | 98% (inactive)
80 | CCOc1ccc(C(CC(=O)O)n2cnnn2)cc1OC (stereo not given) | 91% (inactive)
